# Measured values from article PMC5540273 (PLoS ONE, 2017).
# Read-outs that look alike come from different tables or passages of the source.
# Tests used:
# LCK = settings: concentration: 1 μM, replicates: in singlicate; n = 1
# LIMK1 = settings: concentration: 1 μM, replicates: in singlicate; n = 1
# LIMK2 = settings: concentration: 1 μM, replicates: in singlicate; n = 1
# LKB1 = test system: T1, LKB1; settings: concentration: 1 μM, replicates: in singlicate; n = 1
# T1 construct: gene STK11
# LOK = test system: T2, LOK; settings: concentration: 1 μM, replicates: in singlicate; n = 1
# T2 construct: gene STK10
# LRRK2 = settings: concentration: 1 μM, replicates: in singlicate; n = 1
# LTK = settings: concentration: 1 μM, replicates: in singlicate; n = 1
# LYN = settings: concentration: 1 μM, replicates: in singlicate; n = 1
# LZK = test system: T3, LZK; settings: concentration: 1 μM, replicates: in singlicate; n = 1
# T3 construct: gene MAP3K13
# MAK = settings: concentration: 1 μM, replicates: in singlicate; n = 1
# MAP3K15 = settings: concentration: 1 μM, replicates: in singlicate; n = 1
# MAP3K1 = settings: concentration: 1 μM, replicates: in singlicate; n = 1
# MAP3K2 = settings: concentration: 1 μM, replicates: in singlicate; n = 1
# MAP3K3 = settings: concentration: 1 μM, replicates: in singlicate; n = 1
# MAP3K4 = settings: concentration: 1 μM, replicates: in singlicate; n = 1
# MAP4K2 = settings: concentration: 1 μM, replicates: in singlicate; n = 1
# MAP4K3 = settings: concentration: 1 μM, replicates: in singlicate; n = 1
# MAP4K4 = settings: concentration: 1 μM, replicates: in singlicate; n = 1
# MAP4K5 = settings: concentration: 1 μM, replicates: in singlicate; n = 1
# MAPKAPK2 = settings: n = 1
# [1] = concentration: 1 μM, replicates: in singlicate
# 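Note: KINOMEscan kinase panel screen.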
smiles,measurement,setting,value
CCn1c(-c2nonc2N)nc2c(C#CC(C)(C)O)ncc(OCCCCN)c21.O=C(O)C(F)(F)F.O=C(O)C(F)(F)F [GSK507274],%Inh,LCK,0%
same,%Inh,LIMK1,0%
same,%Inh,LIMK2,0%
same,%Inh,LKB1,0%
same,%Inh,LOK,0%
same,%Inh,LRRK2,45%
same,%Inh,LTK,0%
same,%Inh,LYN,0%
same,%Inh,LZK,0%
same,%Inh,MAK,88%
same,%Inh,MAP3K15,3%
same,%Inh,MAP3K1,100%
same,%Inh,MAP3K2,90%
same,%Inh,MAP3K3,81%
same,%Inh,MAP3K4,53%
same,%Inh,MAP4K2,0%
same,%Inh,MAP4K3,0%
same,%Inh,MAP4K4,7%
same,%Inh,MAP4K5,35%
same,%Inh,MAPKAPK2; 1 µM,28%
c1ccc(-c2n[nH]cc2Nc2ccnc3ccccc23)nc1 [GW694077],%Inh,LCK,0%
same,%Inh,LIMK1,0%
same,%Inh,LIMK2,13%
same,%Inh,LKB1,94%
same,%Inh,LOK,0%
same,%Inh,LRRK2,78%
same,%Inh,LTK,0%
same,%Inh,LYN,0%
same,%Inh,LZK,0%
same,%Inh,MAK,0%
same,%Inh,MAP3K15,6%
same,%Inh,MAP3K1,0%
same,%Inh,MAP3K2,38%
same,%Inh,MAP3K3,0%
same,%Inh,MAP3K4,9%
same,%Inh,MAP4K2,65%
same,%Inh,MAP4K3,0%
same,%Inh,MAP4K4,20%
same,%Inh,MAP4K5,0%
same,%Inh,MAPKAPK2; [1],0%
COCCOCCOc1cc2ncc3c4ccc(C#N)cc4[nH]c3c2cc1OC,%Inh,LCK,35%
same,%Inh,LIMK1,16%
same,%Inh,LIMK2,1%
same,%Inh,LKB1,15%
same,%Inh,LOK,73%
same,%Inh,LRRK2,95.4%
same,%Inh,LTK,34%
same,%Inh,LYN,31%
same,%Inh,LZK,1%
same,%Inh,MAK,0%
same,%Inh,MAP3K15,65%
same,%Inh,MAP3K1,0%
same,%Inh,MAP3K2,0%
same,%Inh,MAP3K3,4%
same,%Inh,MAP3K4,17%
same,%Inh,MAP4K2,11%
same,%Inh,MAP4K3,39%
same,%Inh,MAP4K4,42%
same,%Inh,MAP4K5,19%
same,%Inh,MAPKAPK2; [1],0%
CN1CCN(Cc2cccc(-c3ccc4c(Nc5ccc(Oc6ccccc6)cc5)ccnc4c3)c2)CC1 [GW578342],%Inh,LCK,95.2%
same,%Inh,LIMK1,0%
same,%Inh,LIMK2,0%
same,%Inh,LKB1,12%
same,%Inh,LOK,21%
same,%Inh,LRRK2,0%
same,%Inh,LTK,38%
same,%Inh,LYN,58%
same,%Inh,LZK,0%
same,%Inh,MAK,27%
same,%Inh,MAP3K15,0%
same,%Inh,MAP3K1,0%
same,%Inh,MAP3K2,0%
same,%Inh,MAP3K3,0%
same,%Inh,MAP3K4,15%
same,%Inh,MAP4K2,0%
same,%Inh,MAP4K3,0%
same,%Inh,MAP4K4,0%
same,%Inh,MAP4K5,0%
same,%Inh,MAPKAPK2; [1],3%
Nc1ncnc2c1nc(-c1ccccc1)n2-c1ccccc1 [SKF-97293],%Inh,LCK,6%
same,%Inh,LIMK1,0%
same,%Inh,LIMK2,2%
same,%Inh,LKB1,60%
same,%Inh,LOK,21%
same,%Inh,LRRK2,58%
same,%Inh,LTK,9%
same,%Inh,LYN,8%
same,%Inh,LZK,4%
same,%Inh,MAK,27%
same,%Inh,MAP3K15,22%
same,%Inh,MAP3K1,34%
same,%Inh,MAP3K2,28%
same,%Inh,MAP3K3,14%
same,%Inh,MAP3K4,35%
same,%Inh,MAP4K2,18%
same,%Inh,MAP4K3,3%
same,%Inh,MAP4K4,0%
same,%Inh,MAP4K5,2%
same,%Inh,MAPKAPK2; [1],0%
Cn1cc(-c2ccc3c(c2)CCN3C(=O)Cc2cccc(F)c2)c2c(N)ncnc21 [GSK2603358],%Inh,LCK,46%
same,%Inh,LIMK1,0%
same,%Inh,LIMK2,0%
same,%Inh,LKB1,0%
same,%Inh,LOK,91.9%
same,%Inh,LRRK2,0%
same,%Inh,LTK,33%
same,%Inh,LYN,0%
same,%Inh,LZK,37%
same,%Inh,MAK,27%
same,%Inh,MAP3K15,0%
same,%Inh,MAP3K1,15%
same,%Inh,MAP3K2,84%
same,%Inh,MAP3K3,50%
same,%Inh,MAP3K4,66%
same,%Inh,MAP4K2,18%
same,%Inh,MAP4K3,64%
same,%Inh,MAP4K4,0%
same,%Inh,MAP4K5,57%
same,%Inh,MAPKAPK2; [1],31%
COc1cc(Nc2ncc3c(C)nc(-c4cc5ccccc5[nH]4)n3n2)cc(OC)c1OC [GW869516],%Inh,LCK,71%
same,%Inh,LIMK1,0%
same,%Inh,LIMK2,4%
same,%Inh,LKB1,0%
same,%Inh,LOK,8%
same,%Inh,LRRK2,0%
same,%Inh,LTK,0%
same,%Inh,LYN,26%
same,%Inh,LZK,0%
same,%Inh,MAK,0%
same,%Inh,MAP3K15,0%
same,%Inh,MAP3K1,0%
same,%Inh,MAP3K2,0%
same,%Inh,MAP3K3,14%
same,%Inh,MAP3K4,52%
same,%Inh,MAP4K2,0%
same,%Inh,MAP4K3,0%
same,%Inh,MAP4K4,19%
same,%Inh,MAP4K5,11%
same,%Inh,MAPKAPK2; [1],0%
Nc1ncc(-c2cccnc2)c2scc(-c3ccc4c(c3)CCN4C(=O)Cc3ccccc3)c12 [GSK683281],%Inh,LCK,70%
same,%Inh,LIMK1,22%
same,%Inh,LIMK2,36%
same,%Inh,LKB1,10%
same,%Inh,LOK,75%
same,%Inh,LRRK2,0%
same,%Inh,LTK,50%
same,%Inh,LYN,45%
same,%Inh,LZK,0%
same,%Inh,MAK,28%
same,%Inh,MAP3K15,100%
same,%Inh,MAP3K1,41%
same,%Inh,MAP3K2,56%
same,%Inh,MAP3K3,18%
same,%Inh,MAP3K4,69%
same,%Inh,MAP4K2,23%
same,%Inh,MAP4K3,95.2%
same,%Inh,MAP4K4,8%
same,%Inh,MAP4K5,98.8%
same,%Inh,MAPKAPK2; [1],24%
Oc1cc(Nc2ccnc3cc(I)ccc23)ccc1F [GW552771],%Inh,LCK,78%
same,%Inh,LIMK1,8%
same,%Inh,LIMK2,0%
same,%Inh,LKB1,0%
same,%Inh,LOK,0%
same,%Inh,LRRK2,55%
same,%Inh,LTK,4%
same,%Inh,LYN,20%
same,%Inh,LZK,9%
same,%Inh,MAK,22%
same,%Inh,MAP3K15,11%
same,%Inh,MAP3K1,7%
same,%Inh,MAP3K2,9%
same,%Inh,MAP3K3,0%
same,%Inh,MAP3K4,0%
same,%Inh,MAP4K2,0%
same,%Inh,MAP4K3,0%
same,%Inh,MAP4K4,67%
same,%Inh,MAP4K5,100%
same,%Inh,MAPKAPK2; [1],24%
